# Hit rate of the full screen: of about 420,000 compounds, about 64,000 (15%) were called active. Another 27% or so got no clear call; they are omitted. Only a sample is shown. Values without a mark were called inactive. Calls come from the whole dose curve; as a rule, active = well fitted inhibition curve with a large enough effect; inconclusive = small, poorly fitted or top-dose-only effect; inactive = flat fitted curve, though single readings scatter.
# Assay: qHTS for Inhibitors of human tyrosyl-DNA phosphodiesterase 1 (TDP1): qHTS in cells in absence of CPT; note: nearly all actives have a fitted effect of over 55% in size
# Settings: DT40 Tdp1-/- hTDP1 cells, no CPT, ATP luminescence, 48 h; activity change, negative = growth inhibition: at 46.2 µM (top of the series)
# Summary of the method: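 Growth kinetics read by CellTiter-Glo luminescence after ≥48 hr at 37 °C. Cells: DT40 Tdp1-/- stably carrying human TDP1, 400 per well, compound exposure in the absence of CPT (DMSO vehicle).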
# % is set by controls: 0 for no effect and ±100 for the full control effect; potency is the fitted concentration of half-maximal effect.
SMILES,"activity change, negative = growth inhibition [%]",Potency
Clc1ccc(-c2nnc(SCc3nc4ccccc4s3)o2)cc1,1.63,–
CC(C)(O)C1=C[N+](=O)CC=C1,-3.03,–
COc1ccc(CC(=O)Nc2nnc3n2CCS3)cc1OC,-29.4,–
Cc1cc(C)nc(SCc2ccccc2C#N)n1,-0.525,–
CC(=O)NC(=S)Nc1ccc(NC(=O)c2cccnc2)cc1,7.62,–
COc1ccccc1/C=C1\SC(=O)N(CCC(=O)N(C)C2CCS(=O)(=O)C2)C1=O (stereo not drawn),-17.3,–
Cn1c(=O)n(CCc2ccccc2)c(=O)c2c1nc1n2CCCN1c1ccccc1,-9.67,–
CCCn1cc(SCC(N)=O)c2ccccc21,12.8,–
O=C(c1ccccc1Cl)N(Cc1ccccc1F)N1C(=O)CCCC1=O,1.49,–
C=C(C)c1cccc(C(C)(C)NC(=O)NCCN(CC)CC)c1,0.602,–
Cc1cc2nc(SCCN3CCOCC3)[nH]c2cc1C,-12.7,–
COC(=O)c1ccc([C@@H](O)[C@H](C)C(=O)CC(=O)OC(C)(C)C)cc1,-16.3,–
Cc1ccccc1S(=O)(=O)NC(=O)C1(C)CCN1C(=O)Cc1ccc(Cl)cc1Cl (stereo not drawn),3.67,–
NNC(=O)c1cnn(-c2ccccc2)c1C(F)(F)F,13.2,–
COCCN1C(=O)C(=O)/C(=C(/O)c2ccc(S(=O)(=O)N3CCOCC3)cc2)C1c1ccc(O)c(OC)c1 (stereo not drawn),17.3,–
CCc1cc(C(=O)Nc2nnc(C3CC3)s2)sc1C,10.3,–
Cc1ccccc1OS(=O)(=O)c1cccc([N+](=O)[O-])c1,-27.5,–
CCN(CC)S(=O)(=O)c1ccc2nc(COC(=O)c3n[nH]c4ccccc34)[nH]c2c1,-17.7,–
CCSc1ncc(Cl)c(C(=O)Nc2c(C(=O)c3ccccc3)oc3ccccc23)n1,23,–
COc1ccc(-n2c(C)nc3c(cnn3-c3ccc(F)cc3)c2=O)cc1,–,16.4 µM (active)
COc1ccc(Cl)cc1NC(=O)c1oc(C)nc1C,-4.86,–
CC1(C)CC(=O)C=C(c2cccc3c2Oc2ccccc2S3)C1,-28,–
CC(=O)NCC(=O)NC1CCCc2c1cnn2-c1ccccc1F (stereo not drawn),-0.918,–

SMILES,"activity change, negative = growth inhibition [%]",Potency
O=S(=O)(NCc1ccccn1)c1ccc(Br)s1,–,inactive
COc1ccc(Cn2ccn(CC(=O)Nc3cc(C)ccc3C)c(=O)c2=O)cc1,25,–
C=CCNC(=S)NNC(=O)COc1c(Cl)cc(Cl)cc1Cl,-26.5,–
CC(Oc1cccc(Cl)c1)C(=O)NC1CC(C)(C)NC(C)(C)C1 (stereo not drawn),-0.549,–
N#CCCN(C(=O)COC(=O)C1CCN(c2ccc(C(F)(F)F)cn2)CC1)c1ccc(F)cc1,-13.5,–
O=C(NCc1ccco1)c1cccc(-c2ccc3nncn3c2)c1,-12.4,–
CC1CCCCC1NC(=O)COC(=O)Cc1ccc(Br)cc1 (stereo not drawn),2.5,–
CCOC(=O)c1c(C)[nH]c(C(=O)NCCN2CCOCC2)c1C,14.9,–
CC12CN3CC(C)(CN(C1)C3c1ccc(Cl)cc1Cl)C2=O (stereo not drawn),-1.85,–
Cc1ccc(NC(=O)NC2CCCCC2)cc1S(=O)(=O)N1CCOCC1,-4.9,–
CCCC(=O)n1nc(NCc2ccc(OC)cc2)nc1NCc1ccc(OC)cc1,-12,–
CC1CCC(N2CC(=O)N(CCC3=CCCCC3)C(c3ccc(F)cc3)C2=O)CC1 (stereo not drawn),–,10.3 µM (active)
CN(C)c1nnnn1-c1ccc(Cl)cc1,-1.87,–
Nc1ncnc2c1cnn2C1CC(O)C(CO)O1 (stereo not drawn),3.22,–
CCC(=O)Nc1ccccc1-c1nc2ccccc2n(CC(=O)Nc2ccc(C)c(C)c2)c1=O,-29,–
CC(Sc1ncnc2c1cnn2-c1ccccc1)C(=O)Nc1ccc(N2CCOCC2)cc1 (stereo not drawn),-1.88,–
Cc1ccc(S(=O)(=O)N2CCN(C(=O)COC(=O)/C=C/c3cccc(Cl)c3)CC2)c(C)c1,–,23.1 µM (active)
O=C(CCC(=O)OCc1cccc(C(=O)Oc2ccccc2)c1)Nc1cccc2ccccc12,-21.2,–
CCCN(C/C=C\I)[C@@H]1CCc2cccc(O)c2C1,–,21.1 µM (active)
Cc1ccccc1N1CCN(C2CCCN(C(=O)c3cn4c(C)cccc4n3)C2)CC1 (stereo not drawn),–,14.6 µM (active)
CC1CN(c2cc(=O)n(-c3cccc(Br)c3)c(=O)[nH]2)CC(C)O1 (stereo not drawn),-10.8,–
Cc1ccc(NC(=O)Nc2cccnc2)cc1,6.11,–
CCN1CCN(C(=O)c2cc3cc4ccc(OC)cc4nc3s2)CC1,-22.2,–

SMILES,"activity change, negative = growth inhibition [%]",Potency
COC(=O)[C@]12CCCCC=C1N(Cc1ccc3c(c1)OCO3)C(=O)[C@H](CC(=O)N1CCOCC1)C2,-9.62,–
COc1ccc(OC)c(S(=O)(=O)n2c([N+](=O)[O-])cnc2C)c1,6.38,–
Cc1ccc(/C=N/NC(=O)CSc2nc3ccccc3o2)cc1,–,23.1 µM (active)
CCCNC(=O)C1CC(=O)N(c2ccc(OCc3ccccc3)cc2)C1 (stereo not drawn),-22.4,–
CCCc1nc(N)nc2c1C(=O)CC(C)(C)C2,-9.4,–
O=C(CN1CCN(c2ccccn2)CC1)N1CCc2ccccc21,2.96,–
COc1cc(/C=N/Nc2nc3ccccc3s2)ccc1O,–,1.3 µM (active)
CC(C)=N/N=C1/NC(=O)C(Cc2ccccc2)S1 (stereo not drawn),14,–
CCS(=O)(=O)Nc1cc(C(=O)N2C[C@@H](C)O[C@@H](C)C2)c2c(c1)nc(-c1ccccc1)n2C,-3.48,–
CC1CCCN(C(=O)Cn2c(=O)oc3ccccc32)C1 (stereo not drawn),-3.54,–
COC(=O)[C@H](CCSC)NC(=O)Nc1ccc(OC)cc1,8.53,–
O=C(NCc1ccco1)c1cccn2c(=O)c3c4c(sc3nc12)CCCC4,–,7.31 µM (active)
O=C(c1cccs1)N1CCCC(c2nc(-c3ccc(F)cc3)no2)C1 (stereo not drawn),–,16.4 µM (active)
COc1ccc(CC(=O)N/N=C(\C)c2ccccn2)cc1,–,7.31 µM (active)
COCn1c(C(O)c2ccccc2)cc2ccccc21 (stereo not drawn),5.37,–
O=C(Nc1ccc(Cl)cc1)c1csc([C@H]2C[C@H](O)[C@@H](CO)O2)n1,-24.7,–
CC(=O)c1nn(-c2cccc(C(F)(F)F)c2)c(=O)[nH]c1=O,-14.1,–
CCCc1nnc(NC(=O)CCC(=O)NC2CC2)s1,6.31,–
COc1ccc(-c2nn(-c3ccccc3)cc2/C=C\C(=O)N2CCOCC2)cc1[N+](=O)[O-],2.01,–
CSc1ncc(Cl)c(C(=O)Nc2ccc(S(=O)(=O)N3CCCC(C)C3)cc2)n1 (stereo not drawn),–,14.6 µM (active)
CCOC(=O)c1cccc(NC(=O)CCOc2ccccc2)c1,-11.2,–
CCCCC(=O)Nc1nc(C)c(-c2csc(Nc3ccc(Cl)cc3)n2)s1,–,23.1 µM (active)

# Source: PubChem BioAssay AID686978 (National Center for Advancing Translational Sciences (NCATS), 2013)
